For 53 molecules, AC50 and activity, negative = inhibition results are on record in PubChem BioAssay AID1851 (National Center for Advancing Translational Sciences (NCATS), 2009).

Among all 16,000 compounds or so, about 5,100 (32%) were called active. Another 25% or so got no clear call; they are omitted. The list shows a part of the results. Values without a mark were called inactive. The call rests on the fitted dose curve; in most records, active means well fitted curve in the direction sought with a large enough effect; inconclusive means small, poorly fitted or top-dose-only effect, or effect the other way; inactive means no such curve, though single readings can be large or run the other way.
On the % scale 0 is the no-effect control and ±100 the full control effect.

In this assay the target is Cytochrome P450 3A4 (Homo sapiens) (UniProt P08684). The assay can be described thus: Cytochrome panel assay with activity outcomes. The conditions noted are these: recombinant CYP, pro-luciferin dealkylation, luminescence, p450-cyp3a4; series mostly up to 57.1 µM.
Chain of Cytochrome P450 3A4 (Homo sapiens) (P08684 whole entry, looked up): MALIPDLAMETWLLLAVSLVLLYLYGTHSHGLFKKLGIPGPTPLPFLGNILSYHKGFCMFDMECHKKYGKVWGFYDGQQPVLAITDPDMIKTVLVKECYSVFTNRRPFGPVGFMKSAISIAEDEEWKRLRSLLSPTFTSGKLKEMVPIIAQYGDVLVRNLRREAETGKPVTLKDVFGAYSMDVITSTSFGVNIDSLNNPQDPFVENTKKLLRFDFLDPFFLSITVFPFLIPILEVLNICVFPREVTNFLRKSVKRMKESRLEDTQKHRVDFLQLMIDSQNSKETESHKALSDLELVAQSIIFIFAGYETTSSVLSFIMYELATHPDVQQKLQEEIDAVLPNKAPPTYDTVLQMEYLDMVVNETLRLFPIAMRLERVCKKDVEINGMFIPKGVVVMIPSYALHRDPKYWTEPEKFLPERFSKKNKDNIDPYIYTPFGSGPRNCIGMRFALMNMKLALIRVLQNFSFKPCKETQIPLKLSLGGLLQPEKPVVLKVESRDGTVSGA
As to `NC(N)=NC[C@@H]1COC2(CCCCC2)O1`, the AC50 (as a rule, the concentration giving half of the maximal activity seen) was “inactive”.

With `O=C1c2ccccc2C(=O)N1CCCCN(C(=O)c1ccc([N+](=O)[O-])cc1)c1ccc(Cl)cc1`, the half-maximal activity concentration (AC50) is 25.1 µM (active).

As to `Cn1c(/C=N/NC(=O)c2ccccc2Br)nc2ccccc21`, the AC50 was 10 µM (active).

As to `CO[C@@H]1COC(=O)[C@H]2CCCN2C(=O)[C@@H](C)COC(=O)C/C=C\[C@H]1C`, the activity, negative = inhibition was -15.8% [at 11.4 µM].

On to `O[C@]1(c2ccccc2)c2ccccc2NC2=NCCN21`, for which the activity, negative = inhibition is 3.31% [at 11.4 µM].

Consider `COc1cc2nc(N3CCN(C(=O)OCc4ccccc4)[C@H](C(=O)NC(C)(C)C)C3)nc(N)c2cc1OC`, for which the AC50 was 3.98 µM (active).

Turning to `CCOc1[nH]n(-c2ccc(Cl)cc2)c(=O)c1C=Nc1ccc(O)cc1`, the AC50 result was “inactive”.

On to `NC(=O)c1ncn([C@@H]2O[C@@H](CO)[C@@H](O)[C@H]2O)c1O`, for which the AC50 entry was “inactive”.

As for `CCN(CC)c1ccc(/C=C/c2nc3ccccc3s2)cc1`, the AC50 is 11.2 µM (active).

Consider `CCCC(=O)Nc1ccc(C(=O)NNC(=S)NC(=O)c2cccs2)cc1`, for which the AC50 entry is “inactive”.

In the case of `COc1ccc(CNc2ncncc2-c2ccc(N(C)C)cc2)c(OC)c1`, the AC50 is 0.2 µM (active).

For `COC(=O)c1cc(NC(=O)/C=C/c2ccc3c(c2)OCO3)cc(C(=O)OC)c1`, the AC50 is 0.794 µM (active).

On to `O=C(O)CP(=O)(O)O`, for which the AC50 entry is “inactive”.

As for `CCN1C(=O)[C@H]2[C@@H]3[C@H](O)C=CC(=O)[C@H]3CC[C@H]2C1=O`, the activity, negative = inhibition is -12.1% [at 11.4 µM].

With `O=C(Nc1ccccc1)N1CCCC(c2nc(-c3ccc(F)cc3)no2)C1` (stereo not drawn), the AC50 is 14.1 µM (active).

Turning to `COC(=O)[C@@]1(Cc2ccc(F)cc2)[C@H]2c3cc(C(=O)N4CCCC4)n(Cc4ccccn4)c3C[C@H]2CN1C(=O)c1ccccc1`, the AC50 is 1 µM (active).

`COc1ccc(-c2nn(-c3ccccc3)cc2/C=N/NC(=O)c2ccc3c(c2)OCO3)cc1`: the AC50 was 5.01 µM (active).

For `O=C(COC(=O)c1cnccn1)NCc1ccccc1`, the activity, negative = inhibition was -20.5% [at 11.4 µM].

Consider `COc1ccc2c(c1)OC1=C(C(=O)CCC1)C2C1=C(O)CCCC1=O` (stereo not drawn), for which the AC50 entry was “inactive”.

On to `c1ccc(-c2noc(-c3ccc4ccccc4c3)n2)cc1`, for which the AC50 result is “inactive”.

As for `CCCCOC(=O)Nc1nc2ccccc2s1`, the activity, negative = inhibition was 0.331% [at 11.4 µM].

Regarding `O=C(c1cccc(F)c1)N1CCC2(CCCN(c3ncccn3)C2)CC1`, the AC50 entry was “inactive”.

Take `CCn1c(-c2nonc2NC(=O)c2ccccc2)nc2ccccc21`: the AC50 was 3.16 µM (active).

With `CCCc1cc2c(n1Cc1cc(F)cc(F)c1)C(C)C1CN(C(=O)c3ccccc3)C(C)(C(=O)OC)C21` (stereo not drawn), the AC50 was 3.16 µM (active).

As to `CC(C)(Oc1ccc(CCNC(=O)c2ccc(Cl)cc2)cc1)C(=O)O`, the AC50 entry is “inactive”.

For `COc1cccc(Nc2ncc3nc(-c4ccc(F)cc4)c(=O)n(C)c3n2)c1`, the AC50 result was “inactive”.

Take `NNC(=O)CCSc1ccccc1`: the AC50 is 3.98 µM (active).

As for `CC(C(=O)NC1CCCC1)N(C(=O)c1ccc(-c2ccccc2)[nH]1)c1ccccc1F` (stereo not drawn), the AC50 was 3.98 µM (active).

`CN(C)C(=O)c1ccc(-c2ccc3ncnc(N4CCOCC4)c3c2)cc1`: the AC50 is 15.8 µM (active).

With `Cc1nc(N/N=C/c2ccccc2)nc(N(C)c2ccccc2)c1[N+](=O)[O-]`, the AC50 was 7.08 µM (active).

Consider `CCCNC(=O)OC[C@@H]1O[C@H](CCO/N=C(\C)CCN2CCCc3nc(C)c(C)cc32)C=C[C@@H]1Oc1ccc(OC)cc1`, for which the AC50 was 3.98 µM (active).

Turning to `CCCC(CCC)C(=O)NNc1cc(=O)c2c(=O)n(C)c(=O)n(C)c2[nH]1`, the AC50 result is “inactive”.

Consider `Cc1ccc(S(=O)(=O)c2c(C)nn(C(C)(C)C)c2OC(=O)c2cccs2)cc1`, for which the concentration at half-maximal activity (AC50) is 2.24 µM (active).

Regarding `O=C(Cn1cnc2ccccc2c1=O)Nc1nnc(SCc2ccccc2)s1`, the AC50 entry was “inactive”.

Consider `CCSC1=C(C#N)C2(CCCCC2)C(C#N)=C(N)N1`, for which the AC50 was 8.91 µM (active).

Regarding `CC1=NC(C)(C)Cc2ccccc21`, the AC50 result is “inactive”.

Take `CCOc1ccc(NC(=O)N2CCC(c3ccc(C)cc3)C2)cc1` (stereo not drawn): the AC50 result is “inactive”.

Turning to `CC1CCN(C(NC(=O)c2ccco2)C(=O)c2ccccc2)CC1` (stereo not drawn), the AC50 result is “inactive”.

Turning to `CCCCCCCNS(=O)(=O)c1cccc2c(Cl)cccc12`, the AC50 was 7.94 µM (active).

As to `c1ccc2c(Nc3ccncc3)nc(-c3ccc4c(c3)OCO4)nc2c1`, the AC50 is 0.501 µM (active).

Take `COc1ccc([C@@H]2CC(=O)c3c(O)cc(O[C@H]4O[C@@H](CO[C@H]5O[C@@H](C)[C@@H](O)[C@@H](O)[C@@H]5O)[C@@H](O)[C@@H](O)[C@@H]4O)cc3O2)cc1O`: the activity, negative = inhibition is -1.85% [at 25.6 µM].

Take `COc1cc(/C=N/O)cc(Br)c1OCc1ccc(Cl)cc1`: the AC50 was 15.8 µM (active).

On to `COC(=O)c1[nH]c2cccc(OC)c2c1NC(=O)CN(C)CC1OCCO1`, for which the AC50 result is “inactive”.

With `NC1(C(=O)O)CC(C(=O)O)C1` (stereo not drawn), the AC50 result is “inactive”.

`Nc1cc(C(=O)O)[nH]c(=O)n1`: the activity, negative = inhibition was -11.2% [at 11.4 µM].

Turning to `Cn1c(=O)n2n(c1=O)[C@H]1[C@H](O)[C@H]3O[C@H]3C(=O)[C@H]1CC2`, the activity, negative = inhibition is -16.9% [at 11.4 µM].

`O=C(O)c1c[nH]c2cc(OCc3ccccc3)ccc2c1=O`: the activity, negative = inhibition is -10.2% [at 11.4 µM].

Take `CC(=O)Nc1nc(NC(C)=O)c2[nH]c(CO)nc2n1`: the activity, negative = inhibition was -3.45% [at 11.4 µM].

Regarding `O=C(Nc1ccccc1)N1CCC2(CC1)CCN(C(=O)c1cnccn1)CC2`, the AC50 entry was “inactive”.

With `CCNCc1cc(OCC)c(OCC(=O)NCCc2ccccc2)cc1Cl`, the AC50 was 0.447 µM (active).

With `Cc1noc(C)c1C(=O)N1CCC[C@@]2(CCN(c3ccccc3)C2)C1`, the AC50 is 5.01 µM (active).

Take `COc1cc(C2C(C#N)=C(N)OC3=C2C(=O)CCC3)c([N+](=O)[O-])cc1OC` (stereo not drawn): the AC50 was 11.2 µM (active).

On to `C1CCC(N=C(NC23CC4CC(CC(C4)C2)C3)N2CCOCC2)CC1`, for which the AC50 result is “inactive”.
